Here are results for 69 compounds from PubChem BioAssay AID463173 (ICCB-Longwood Screening Facility, Harvard Medical School, 2010).

The campaign covered roughly 52,000 compounds. About 4,300 (8.3%) were called active. Cut-off read from the data, not from the text of the source: active = survival mostly below about 52% (no sharp cut-off); inactive = mostly above about 56%. The full list was thinned out, with actives kept by preference.

The assay deals with DeltatarO mutant. Put plainly: growth inhibition of S. aureus wild type versus tarO mutant, primary screen, teichoic acid synthesis inhibitors, RN4220, OD600 (AID 463173). The note with it: OD600, 18 h, hits give low values, screened at 18.75 µg/mL (by protocol).
With `CCCOc1ccc(C2c3c(-c4ccccc4O)n[nH]c3C(=O)N2CCCOCC)cc1OCC` (centres undefined), the survival is 81% (inactive).
The result for `N#Cc1cc2c(ccc3ccccc32)oc1=O` reads 71% (inactive); that for `CCN(CC)S(=O)(=O)c1ccc2c(c1)c(=O)c(C(=O)N1CCN(c3cccc(C)c3)C(C)C1)cn2C` (centres undefined), 78% (inactive).
The result for `Cc1ccc(CNc2nc3c(c(=O)n(C)c(=O)n3C)n2Cc2ccc(Cl)cc2)cc1` reads 54% (inactive); that for `Cc1cccc(OCc2nc(CC(=O)Nc3ccc(C)cc3C)cs2)c1`, 79% (inactive); that for `CCOc1ccc(-c2cnc(NCc3ccc(OC)cc3OC)n2C)cc1`, 37% (active).
In the case of `CN(C(=O)CSc1nc2ccc(NC(=O)COc3ccc(F)cc3)cc2s1)c1ccccc1` it was 73% (inactive); in that of `CCOC(=O)c1scc(-c2ccc(C)cc2)c1S(=O)(=O)N1CCN(c2ccccc2)CC1`, 73% (inactive).
Take `CCc1ccc(NC(=O)c2ccc(F)c(S(=O)(=O)N(C)C3CCCCC3)c2)cc1`: the survival was 84% (inactive).
The result for `CCC(=O)Nc1ccccc1-c1nc2ccccc2n(C(CC)C(=O)Nc2cccc(Cl)c2)c1=O` (centres undefined) reads 24% (active); that for `Cc1nn(-c2ccc(N3CCCC3)nn2)c(C)c1CCC(=O)NCc1ccccc1F`, 82% (inactive).
The result for `COc1cccc(NS(=O)(=O)c2ccc3[nH]cc(C(=O)N4CCCCCC4)c(=O)c3c2)c1` reads 124% (inactive).
In the case of `CCOc1ccc(CNC(=O)CCC(=O)N2Cc3ccccc3Oc3ncccc32)cc1` it was 32% (active); in that of `CCOC(=O)c1ccc(NS(=O)(=O)c2ccc(Br)s2)cc1`, 38% (active).
In the case of `COc1ccc(-c2cc(C(=O)OCC(=O)c3ccc(C)cc3)c3cccc(Cl)c3n2)cc1`, the survival is 65% (inactive).
For the compound `CCc1ccc2oc(C(=O)NCC(c3ccc(OC)cc3)N3CCCCC3)c(C)c2c1` (centres undefined), the survival is 81% (inactive).
In the case of `CCCN(CCC)C(=O)CSc1nnc2cc(C)c3ccccc3n12` it was 76% (inactive).
For `CCN1CCC(N(Cc2ccc(F)cc2)C(=O)Nc2cc(Cl)ccc2C(=O)OC)CC1`, the survival was 85% (inactive).
The result for `O=C(NCc1ccc(F)cc1Cl)c1cc(=O)[nH]c2ccc(S(=O)(=O)N3CCCCC3)cc12` reads 102% (inactive); that for `O=C(Nc1ccc(O)c(-c2nc3ccccc3o2)c1)c1cccs1`, 75% (inactive).
Take `Oc1c(C(c2ccccc2Cl)N2CCOCC2)sc2nc(-c3ccco3)nn12` (centres undefined): the survival is 0% (active).
Consider `CCOc1ccc(NC(=O)c2oc3ccccc3c2NC(=O)Cc2cccs2)cc1`, for which the survival was 82% (inactive).
In the case of `O=C(NCCO)C(=O)NCC(c1ccc2c(c1)OCO2)N1CCOCC1` (centres undefined) it was 75% (inactive); in that of `CCOC(=O)CC(=O)CSc1nc2ccsc2c(=O)n1Cc1ccccc1`, 118% (inactive); in that of `CCN(c1ccccc1)c1nnc(NC(=O)Nc2cccc(C(F)(F)F)c2)s1`, 88% (inactive).
In the case of `CCn1cc2nc(SCc3cccc(C(F)(F)F)c3)n(Cc3ccc(Cl)cc3)c(=O)c2n1` it was 124% (inactive); in that of `Cc1ccc(NC(=O)c2oc3ccc(S(=O)(=O)N4CCOCC4)cc3c2C)c(C)c1`, 125% (inactive); in that of `COc1ccc(-c2cc(C(F)(F)F)nc(NCc3ccc(F)cc3)n2)cc1`, 1% (active).
In the case of `Cc1ccc(NC(=O)c2c(C)nn(-c3ccccc3)c2-n2cccc2)c(Cl)c1` it was 79% (inactive).
For the compound `CCOC(=O)c1ccc(NC(=O)CCc2c(C)nc3cc(-c4ccc(OC)cc4OC)nn3c2C)cc1`, the survival is 62% (inactive).
The result for `CCOC(=O)c1c(C)oc2nc(C)nc(NCc3cccc(OC)c3)c12` reads 72% (inactive); that for `O=C(CS(=O)(=O)c1cccc2nsnc12)Nc1ccc(F)cc1F`, 102% (inactive).
In the case of `CCOC(=O)c1c(-c2ccccc2)csc1NC(=O)c1cc(-c2ccc(F)cc2)on1` it was 66% (inactive); in that of `Cc1ccccc1CN1c2ccccc2-c2nc(SCC(=O)NCc3ccccc3)ncc2S1(=O)=O`, 20% (active).
The result for `COc1ccc(C(=O)Nc2ccc(-c3nc4ncccc4o3)cc2)cc1` reads 78% (inactive); that for `COc1cccc(C(=O)NC2CC(=O)N(c3ccc4c(c3)OCCO4)C2)c1OC` (centres undefined), 107% (inactive); that for `O=C(NCCCN1CCCCC1)c1[nH]c2ccccc2c1Sc1ccc(Cl)cc1`, 7% (active).
On to `Cc1ccc(CN(Cc2ccco2)C(=O)c2oc3ccc(C)cc3c2C)cc1`, for which the survival was 54% (inactive).
In the case of `CCOc1ccccc1C(=O)N1CC(=O)Nc2ccc(Cl)cc2C1c1ccccc1` (centres undefined) it was 73% (inactive); in that of `CCNC(=O)C1CCCN(c2nnc(C)c3c(C)n(-c4ccc(C)cc4)nc23)C1` (centres undefined), 78% (inactive); in that of `Cc1ccc(Cc2c(C)nc3c(-c4ccccc4)c(C)[nH]n3c2=O)cc1`, 0% (active).
In the case of `O=C(c1ccc2c(Cl)c3c(nc2c1)CCCC3)N1CCN(c2ccccc2F)CC1` it was -3% (active); in that of `CCCCn1c(CCCNC(=O)c2cccc(C)c2)nc2ccccc21`, 55% (inactive); in that of `CC(=O)c1cccc(NC(=O)C(CC(C)C)NS(=O)(=O)c2ccc3c(c2)CCN3C(C)=O)c1` (centres undefined), 115% (inactive).
In the case of `COc1ccc(N2CCN(CC(O)COc3ccc(C(C)C)c(C)c3)CC2)cc1` (centres undefined) it was 66% (inactive); in that of `CCCCn1c(SCC(=O)Nc2ccc(OCC)cc2)nc2ccsc2c1=O`, 130% (inactive).
On to `CCOc1ccc(-c2n[nH]c3c2C(c2ccccc2OC)N(c2ccc(Br)cc2)C3=O)cc1` (centres undefined), for which the survival was 69% (inactive).
The result for `COc1ccc(Cl)cc1Nc1ccc2cc(S(=O)(=O)N3CCCCC3)ccc2n1` reads 83% (inactive).
The result for `CNC(=O)c1ccc(CN2CCc3ccccc3C2)cc1` reads 100% (inactive).
The result for `COc1ccc(CNC(=O)c2cc3c(s2)-c2ccccc2OC3)cc1` reads 64% (inactive).
In the case of `COc1ccc(CNCCSc2nnnn2-c2ccccc2)c(OC)c1`, the survival was 49% (inactive).
The result for `CN1CCN(C(=O)C(=O)Nc2c3c(nn2-c2cccc(Cl)c2)CSC3)CC1` reads 76% (inactive); that for `Cc1ccc(-c2nnn(CC(=O)N(CC(=O)NCC3CCCO3)C3CCN(Cc4ccccc4)CC3)n2)o1` (centres undefined), 83% (inactive); that for `CCc1nnc(NC(=O)c2nc(SCc3ccccc3C)ncc2Cl)s1`, 96% (inactive).
In the case of `CC1N=C2c3ccccc3N=C(SCC(=O)NCCc3ccc(Cl)cc3)N2C1=O` (centres undefined) it was 80% (inactive); in that of `Cc1ccc(N2CC(c3nnc(Cc4ccc(Cl)cc4)o3)CC2=O)cc1` (centres undefined), 48% (inactive); in that of `CCOC(=O)c1cc2c(=O)n3ccccc3nc2n(C(C)C)c1=NC(=O)c1cc2ccccc2o1`, 25% (active).
The result for `CCOC(=O)c1cc2c(=O)n3ccccc3nc2n(Cc2ccco2)c1=NC(=O)c1cccc(F)c1` reads 17% (active).
As for `COc1cccc(N2CCN(c3ncc4c(n3)CCN(Cc3ccc(Br)cc3)C4)CC2)c1`, the survival was 79% (inactive).
In the case of `Cc1ccc(Cn2c(CNC(=O)c3ccccc3Br)nc3cccnc32)cc1` it was 120% (inactive).
Take `Cc1cc(C)c(NC(=O)C(C)n2nc(-c3ccc(C)c(C)c3)ccc2=O)c(C)c1` (centres undefined): the survival is 63% (inactive).
Consider `COc1cccc(C2c3c(-c4ccccc4O)n[nH]c3C(=O)N2CCc2ccc(OC)c(OC)c2)c1` (centres undefined), for which the survival was 8% (active).
In the case of `CCOC(=O)c1cnc2ccc(Br)cc2c1NCCN1CCOCC1` it was 76% (inactive).
In the case of `CCc1cccc(NC(=O)c2cc3c(s2)-c2ccccc2OC3)c1` it was 83% (inactive); in that of `CC(C)OC(=O)CSc1nnc(-c2ccccc2)n1Cc1ccco1`, 87% (inactive); in that of `CCN(C(=O)c1ccc2c(c1)N(Cc1cccc(Cl)c1)C(=O)c1ccccc1S2=O)c1ccccc1` (centres undefined), 32% (active).
In the case of `COc1cccc(-c2cn3c(n2)sc2cc(C(=O)NCCc4ccc(OC)c(OC)c4)ccc23)c1` it was 49% (inactive); in that of `CCc1ccc(C2=CC(c3cccc(C)c3)n3c(nc4ccccc43)N2)cc1` (centres undefined), 80% (inactive); in that of `Cc1cccc(-n2cnc3cc(C(=O)NC4CCCCCC4)ccc32)c1`, 106% (inactive).
